The campaign covered roughly 310,000 compounds. About 14,000 (4.5%) showed an effect of 50% or more. Effects have a minus sign here. The list comes from a sample in which strong results are over-represented; it also holds similar structures and randomly drawn compounds.
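Also: peak tail current of the secondary pulse compared with the same well before compound.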

The target in the assay is human ether-à-go-go-related gene (hERG) potassium channel (human, UniProt Q12809). As to the kind of experiment: primary screen, population patch clamp on CHO cells stably expressing hERG; higher = less effect of the substance.
Chain of human ether-à-go-go-related gene (hERG) potassium channel (Q12809 whole entry, looked up): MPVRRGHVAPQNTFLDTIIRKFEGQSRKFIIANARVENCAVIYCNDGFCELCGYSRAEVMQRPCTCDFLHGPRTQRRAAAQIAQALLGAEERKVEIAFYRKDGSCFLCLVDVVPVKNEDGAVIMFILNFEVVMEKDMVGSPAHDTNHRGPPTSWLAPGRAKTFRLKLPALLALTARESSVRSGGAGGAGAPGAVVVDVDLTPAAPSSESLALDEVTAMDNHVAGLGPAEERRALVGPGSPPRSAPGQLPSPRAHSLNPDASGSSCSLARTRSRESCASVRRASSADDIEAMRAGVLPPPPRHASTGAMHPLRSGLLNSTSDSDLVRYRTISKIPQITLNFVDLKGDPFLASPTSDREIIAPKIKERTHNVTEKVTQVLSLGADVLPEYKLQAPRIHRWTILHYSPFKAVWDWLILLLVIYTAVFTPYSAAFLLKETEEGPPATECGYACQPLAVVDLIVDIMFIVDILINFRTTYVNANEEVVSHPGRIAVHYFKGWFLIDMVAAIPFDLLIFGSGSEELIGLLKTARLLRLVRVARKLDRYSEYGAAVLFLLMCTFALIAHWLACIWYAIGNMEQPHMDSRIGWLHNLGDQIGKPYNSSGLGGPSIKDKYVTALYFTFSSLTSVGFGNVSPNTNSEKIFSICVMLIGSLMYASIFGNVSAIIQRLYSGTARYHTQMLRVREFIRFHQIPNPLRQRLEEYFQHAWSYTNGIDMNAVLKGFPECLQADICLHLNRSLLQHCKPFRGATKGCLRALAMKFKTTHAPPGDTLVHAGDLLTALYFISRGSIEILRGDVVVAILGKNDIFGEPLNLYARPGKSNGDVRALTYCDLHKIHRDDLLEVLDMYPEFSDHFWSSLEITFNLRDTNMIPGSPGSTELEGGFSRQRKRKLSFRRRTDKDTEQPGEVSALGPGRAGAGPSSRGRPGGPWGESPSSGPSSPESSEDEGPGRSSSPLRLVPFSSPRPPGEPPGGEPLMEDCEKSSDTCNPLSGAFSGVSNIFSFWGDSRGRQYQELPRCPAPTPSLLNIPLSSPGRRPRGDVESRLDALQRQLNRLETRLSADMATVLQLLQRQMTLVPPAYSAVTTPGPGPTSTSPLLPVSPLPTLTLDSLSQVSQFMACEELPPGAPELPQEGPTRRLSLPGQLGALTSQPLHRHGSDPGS
For `COc1ccc(/C=C(\NC(=O)c2ccc(C)cc2)C(=O)NCCCn2ccnc2)cc1OC`, the “hERG current change (%, negative = inhibition) at 10uM” value is on record as 8.48%.

For `CC(=O)c1ccc(S(=O)(=O)N2CCCC(N(C)CCc3ccccn3)C2)cc1` (stereo not shown), the “hERG current change (%, negative = inhibition) at 10uM” value is listed as -65.3%.

For the compound `CCOc1ccc(N(CC)S(=O)(=O)c2ccc3c(c2)oc(=O)n3C)cc1`, the “hERG current change (%, negative = inhibition) at 10uM” value is listed as -5.43%.

`CC(C)OCC(O)CN1CCC(Cc2ccccc2)CC1.Cl` (stereo not shown): the “hERG current change (%, negative = inhibition) at 10uM” value is on record as -56.9%.

Turning to `Nc1c(Cl)cc(C2=NCCn3c2c2ccc(C(F)(F)F)cc2[n+]3[O-])cc1Cl`, the “hERG current change (%, negative = inhibition) at 10uM” value is on record as -26.1%.

As for `CCCc1cc(=O)oc2c(CN(CC)CC)c(O)c(Cl)cc12`, the “hERG current change (%, negative = inhibition) at 10uM” value turned out to be -39.8%.

On to `Cc1ccc(C(=O)N/C(=C/c2ccc(-c3cccc([N+](=O)[O-])c3)o2)C(=O)NC(C)(C)C)cc1`, for which the “hERG current change (%, negative = inhibition) at 10uM” value worked out at -21.9%.

As to `Cc1ccccc1C(=O)Nc1ccccc1N1CCN(C(=O)c2ccccc2)CC1`, the “hERG current change (%, negative = inhibition) at 10uM” value is on record as -74%.

As to `CCCCN(CCCC)CCNC(=O)CN1C(=O)COc2ccc(S(=O)(=O)N3CCOCC3)cc21`, the “hERG current change (%, negative = inhibition) at 10uM” value was -42.3%.

Take `CCN1CCN(c2ccc(S(=O)(=O)N3CCCCC3)cc2NC(=O)Cc2ccc(OC)cc2)CC1`: the “hERG current change (%, negative = inhibition) at 10uM” value is listed as -60.1%.

Turning to `O=C(NCCCN1CCOCC1)c1cc(-c2ccc(F)cc2)nc2ccccc12`, the “hERG current change (%, negative = inhibition) at 10uM” value is on record as -27.5%.

In the case of `Cc1cc(S(=O)(=O)NCC(c2ccc3c(c2)OCO3)N2CCOCC2)ccc1F` (stereo not shown), the “hERG current change (%, negative = inhibition) at 10uM” value is recorded as -20.7%.

Consider `CCOC(=O)N1CCN(c2cc(N3CCOCC3)c(F)cc2[N+](=O)[O-])CC1`, for which the “hERG current change (%, negative = inhibition) at 10uM” value was -18.2%.

Turning to `C#CCOCCOCCOCCNc1nc(N2CCN(C(=O)CCCCCCCCCCNC(=O)Cn3cc(C[C@@H](C)O)nn3)CC2)nc(N2CCN(C(=O)CCCCCCCCCCNC(=O)[C@@H](CCSC)n3cc(CCO)nn3)CC2)n1`, the “hERG current change (%, negative = inhibition) at 10uM” value worked out at 10.1%.

Regarding `CCCCOc1ccc(C)cc1CN(CCO)CCO.Cl`, the “hERG current change (%, negative = inhibition) at 10uM” value is recorded as 1.6%.

Take `COc1ccc(N2CCN(Cc3nc(N)nc(Nc4ccc(C)c(Cl)c4)n3)CC2)cc1`: the “hERG current change (%, negative = inhibition) at 10uM” value was -63.1%.

With `CCc1cccc(C)c1NC(=S)N(CCCN1CCN(C)CC1)Cc1cccs1`, the “hERG current change (%, negative = inhibition) at 10uM” value is on record as -30.9%.

For the compound `CCOC(=O)c1c(N2CCN(c3ccccc3)CC2)cc(C)nc1C.O=C([O-])C(=O)[O-]`, the “hERG current change (%, negative = inhibition) at 10uM” value is on record as -72%.

In the case of `COc1ccc(C(=O)NC2CC2)cc1OC1CCN(Cc2ccc(SC)cc2)CC1`, the “hERG current change (%, negative = inhibition) at 10uM” value was -88.7%.

Consider `OCCCNc1nc(-c2ccccc2)c2cc(Cl)ccc2n1`, for which the “hERG current change (%, negative = inhibition) at 10uM” value is 3.04%.

For `COc1ccc(CCNC(=O)Cc2cc(=O)[nH]c(=O)[nH]2)cc1OC`, the “hERG current change (%, negative = inhibition) at 10uM” value is listed as -9.44%.

Turning to `CCOC(=O)c1cc2c(=O)n3cccc(C)c3nc2n(CC(C)C)c1=NC(=O)c1ccco1`, the “hERG current change (%, negative = inhibition) at 10uM” value is reported as -69.7%.

Consider `Cc1ccc(S(=O)(=O)N(Cc2ccccc2)c2ccccc2C(=O)NCc2cccnc2)cc1`, for which the “hERG current change (%, negative = inhibition) at 10uM” value is on record as -33.2%.

As for `CCc1ccc(OC(=O)c2cccnc2)cc1`, the “hERG current change (%, negative = inhibition) at 10uM” value was found to be 21.6%.

For the compound `O=C(NCC(c1ccco1)N1CCN(c2ccccc2)CC1)c1ccc2c(c1)OCO2` (stereo not shown), the “hERG current change (%, negative = inhibition) at 10uM” value is on record as -5.86%.

For `Cc1ccc2c(c1)N(C(=O)CCC(=O)NCCCN(C)Cc1ccccc1)CCO2`, the “hERG current change (%, negative = inhibition) at 10uM” value is listed as -68.3%.

For the compound `COc1ccc(C(CCN2CCCC2)c2c(O)cc(OC)cc2OC)cc1` (stereo not shown), the “hERG current change (%, negative = inhibition) at 10uM” value is -61.2%.

Take `O=[N+]([O-])c1ccc(N2CCN(c3ccc(F)cc3)CC2)cn1`: the “hERG current change (%, negative = inhibition) at 10uM” value was -48.7%.

Regarding `Cc1ccccc1NC(=S)N(CCN(C)C)C(C)c1ccco1` (stereo not shown), the “hERG current change (%, negative = inhibition) at 10uM” value stood at -12.1%.

As for `CCOC(=O)CN1C(=O)S/C(=C/c2ccco2)C1=O`, the “hERG current change (%, negative = inhibition) at 10uM” value was 9.39%.

In the case of `O=C(C1CCCN(S(=O)(=O)c2cnc[nH]2)C1)N1CCN(c2ccc(Cl)cc2)CC1` (stereo not shown), the “hERG current change (%, negative = inhibition) at 10uM” value is given as -35%.

Consider `COc1cccc(Nc2cc(N3CCOCC3)c3nonc3c2[N+](=O)[O-])c1`, for which the “hERG current change (%, negative = inhibition) at 10uM” value is recorded as -8.87%.

For the compound `COc1ccccc1C1CC(c2ccc(Cl)cc2Cl)Nc2nc(N)nn21` (stereo not shown), the “hERG current change (%, negative = inhibition) at 10uM” value was -44.7%.

On to `Cc1ccc(CCN2CC(C(=O)NCCCN3CCN(C)CC3)CC2=O)cc1` (stereo not shown), for which the “hERG current change (%, negative = inhibition) at 10uM” value is -8.81%.

`Cc1c(Cl)cccc1NC(=S)N(CCCN1CCOCC1)Cc1cccs1`: the “hERG current change (%, negative = inhibition) at 10uM” value is -26.5%.

`CN1/C(=C/C2CC(=O)NC2=O)C(C)(C)c2ccccc21` (stereo not shown): the “hERG current change (%, negative = inhibition) at 10uM” value amounted to 3.26%.

For `COCC(=O)NCCNc1nc2ccc(C)cc2cc1C`, the “hERG current change (%, negative = inhibition) at 10uM” value is listed as -24.9%.

Take `CCn1c(=O)c(C(=O)NNC(=O)c2ccccc2Cl)c(O)c2ccccc21`: the “hERG current change (%, negative = inhibition) at 10uM” value is given as 7.09%.

As for `Cc1ccc(CN2C(=O)C(C)Nc3ncnc(N4CCN(c5ccccn5)CC4)c32)cc1.O=C(O)C(F)(F)F` (stereo not shown), the “hERG current change (%, negative = inhibition) at 10uM” value is recorded as -56.1%.

Take `COc1ccc(C(=O)NC(=S)Nc2ccc3[nH]c(=O)[nH]c3c2)c(OC)c1`: the “hERG current change (%, negative = inhibition) at 10uM” value was 5.35%.

Turning to `O=[N+]([O-])c1ccc(-c2c(O)c3ccccc3c3nc4ccccc4nc23)cc1`, the “hERG current change (%, negative = inhibition) at 10uM” value is 18%.

For `Cn1c(=O)c2c(nc(CN3CCN(Cc4ccccc4)CC3)n2CCN2CCOCC2)n(C)c1=O`, the “hERG current change (%, negative = inhibition) at 10uM” value was determined as -17.6%.

Turning to `N#Cc1ccsc1NC(=O)CN1CCN(c2ccccc2O)CC1`, the “hERG current change (%, negative = inhibition) at 10uM” value was found to be -4.95%.

Take `O=C1C2CCCN2C(c2ccccc2F)N1c1cccc(Cl)c1` (stereo not shown): the “hERG current change (%, negative = inhibition) at 10uM” value turned out to be 3.69%.

Take `CC(C)c1ccc(Nc2nnc(SCC(=O)Nc3ncc(S(=O)(=O)c4ccc([N+](=O)[O-])cc4)s3)s2)cc1`: the “hERG current change (%, negative = inhibition) at 10uM” value is given as 13.8%.

In the case of `COc1ccc(C(=O)CN2C3=NCCCN3c3ccccc32)cc1OC`, the “hERG current change (%, negative = inhibition) at 10uM” value stood at -36.5%.

Take `O=C(CCNC(=O)c1ccc([N+](=O)[O-])cc1)Nc1ccc(N2CCOCC2)cc1N1CCOCC1`: the “hERG current change (%, negative = inhibition) at 10uM” value came to -4.63%.

Take `COc1ccc2c(c1)c(C(=O)N1CCN(C)CC1)c(C)n2-c1ccccc1`: the “hERG current change (%, negative = inhibition) at 10uM” value is listed as -44%.

For the compound `Cc1ccc(C)c2[nH]c(=O)c(CN(CC3CCCO3)C(=S)NCc3ccco3)cc12` (stereo not shown), the “hERG current change (%, negative = inhibition) at 10uM” value stood at -24.3%.

For `O=C(O)CCC(NS(=O)(=O)c1ccc(N2CCCC2=O)cc1)C(=O)O` (stereo not shown), the “hERG current change (%, negative = inhibition) at 10uM” value is given as -7.11%.

Take `CCOC(=O)c1[nH]c2ccc(OC)cc2c1NC(=O)c1ccc2c(c1)OCO2`: the “hERG current change (%, negative = inhibition) at 10uM” value came out at 17.1%.

For the compound `COc1ccc(CNc2ncc(-c3ccccc3)n2C)c(OC)c1OC.O=C(O)C(=O)O`, the “hERG current change (%, negative = inhibition) at 10uM” value is -44.1%.

Turning to `CCN(CC)CC#CCC(O)(c1ccccc1)c1ccccc1`, the “hERG current change (%, negative = inhibition) at 10uM” value is -25.1%.

As to `O=C(O)CCc1nc2cc(C(F)(F)F)ccc2n(Cc2ccccc2)c1=O`, the “hERG current change (%, negative = inhibition) at 10uM” value is reported as 23.8%.

`Fc1cccc(Nc2nc3ccccc3n3cnnc23)c1`: the “hERG current change (%, negative = inhibition) at 10uM” value is reported as 4.55%.

(Values after paper PMC4336329 (PLoS ONE, 2015).)
